# High-throughput results deposited in PubChem BioAssay by National Center for Advancing Translational Sciences (NCATS).
# USP2a inh: blocks human ubiquitin-specific protease USP2a | O75604 | USP2 core, Ub-CHOP2 coupled fluorogenic reporter, 485/531 | Potency, µM (series often up to 38.3 µM), for inactives: at the highest dose activity change, negative = inhibition, usual class: inhibitors | 330,000 tested, 0.01% active | AID 463254;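 also: potency is read from the fitted curve at half-maximal effect; plate controls were DMSO wells for no effect and full inhibition by NEM control for full effect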
#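 Cell-free coupled assay: 10nM USP2 core preincubated 30min RT with compound in Tris-HCl pH 8.0/CaCl2/CHAPS buffer, then 25nM Ub-CHOP2 and 25nM reporter substrate; fluorescence (Ex 485/Em 531) read after 60min RT, normalized to NEM inhibition, concentration-response curves fitted.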
# IL1B secr inh: inflammasome signaling inhibition, IL-1 beta readout. THP-1 LPS/ATP IL-1B secretion, AlphaLISA, 16 h; stronger effect = lower value. activity change, % at 57.5 µM. 360,000 tested, 4.7% active. AID 743279; in the data active = activity change below about -50%; inconclusive = mostly about -30% to -49%; also: % is scaled to controls: 0 for no effect and ±100 for the full control effect
#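 THP-1 cells pretreated 1 hr with compounds (up to 57.5 uM final), then stimulated with LPS (250 ng/mL final) plus ATP (1.25 mM final); secreted IL-1B measured by AlphaLISA after 16 hr, decreased signal indicating inhibition.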
# S2 tox: cell viability loss in ATXN counter-screen; Potency, µM (top dose mostly 56.7 µM), actives largely listed as cytotoxic; 400,000 tested, 0.49% active; AID 651635; S2 cells (HEK-293 line with an ATXN2-luciferase reporter) viability, CellTiter-Fluor protease fluorescence, 24 h; also: potency is read from the fitted curve at half-maximal effect; nearly all actives have a fitted effect of over 40% in size
# USP1 inh: inhibitors of human USP1/UAF1 deubiquitinase. O94782. Potency, µM (series often up to 57.1 µM), inactives show top-dose activity change, negative = inhibition, hits mostly inhibitors. 390,000 tested, 0.23% active. recombinant USP1/UAF1, Ub-Rhodamine cleavage fluorescence. AID 743255; also: potency is read from the fitted curve at half-maximal effect; % is scaled to controls: 0 for no effect and ±100 for the full control effect; nearly all actives have a fitted effect of over 60% in size
#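 In this screen, compounds sit with the deubiquitinase complex (1nM) for 15 min at room temperature before Ub-Rho is added at 150nM final. Fluorescence rise is then followed for 6 reads every 60 seconds.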
# ATXN2 expr inh: ATXN2 expression inhibition | Potency, µM (highest dose often 57 µM), for the others: at the top dose activity change, negative = inhibition, actives largely listed as inhibitors | HEK-293 ATXN2-luciferase reporter, luminescence, 24 h | 360,000 tested, 0.72% active; also: potency is read from the fitted curve at half-maximal effect; % is scaled to controls: 0 for no effect and ±100 for the full control effect; nearly all actives have a fitted effect of over 55% in size
#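 qHTS (up to 57 uM final) was run with 24 h compound exposure of reporter cells at 37 °C. Each well was multiplexed: SteadyGlo luminescence measured ATXN2-luciferase expression after a fluorogenic Gly-Phe-AFC viability readout (25 uM final).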
# The depositor's hits bear a star; i = inactive; ? = inconclusive; nt = not tested or not shown; ! = a repeat was not active; [ ] = remark or other dose. This is a sample that favours compounds with a hit; in the whole collection about 4.8% have one here. Unless noted, calls follow the shape of the dose curve; as a rule, active = well fitted curve in the direction sought with a large enough effect; inconclusive = small, poorly fitted or top-dose-only effect, or another doubt; inactive = no such curve, though single readings can be large; an effect the other way counts as inactive or inconclusive.
SMILES,USP2a inh,IL1B secr inh,S2 tox,USP1 inh,ATXN2 expr inh
Cc1cc(NC(=O)CN(C)S(=O)(=O)c2ccc3c(c2)CCCC(=O)N3)ccc1Br,nt,nt,nt,-26%,16µM*
CN(Cc1ccc(Cl)s1)C(=O)CCl,-1%,-106*,nt,-2%,13µM*
CCCc1nc(SCC(=O)Nc2nc3c(s2)CCCC3)c2ccccc2n1,3%,-24,i,-3%,-12%
CCC1(c2ccc(Cl)cc2)NC(=O)N(CC(=O)NC2CCCC(C)C2C)C1=O (centres undefined),-2%,-53*,i,-21%,?
CCc1nc(SCC(=O)c2ccc3c(c2)OCCO3)c2ccccc2n1,3%,-63*,?,?,-18%
O=C(c1ccc(C(F)(F)F)cc1)N1CCC(=O)N(C(COCc2ccc(Cl)cc2)Cc2ccccc2)CC1 (centres undefined),1%,-61*,?,?,?
COc1ccc(CN2CCOc3ccc(CN4CCC(O)(c5cccnc5)CC4)cc3C2)c(C)c1C,nt,nt,i,nt,nt
COc1ccc(-c2noc(C3CCCN(C(=O)c4ccc(C)cc4)C3)n2)cc1 (centres undefined),8%,-70*,i,-19%,-19%
O=C(/C=C/c1ccco1)N1CCC(Cc2ccccc2)CC1,-1%,-67*,i,5%,36%
COc1cc(/C=N/Nc2nc3ccccc3[nH]2)ccc1O,0%,-105*,i,-1%,48%
CC(NCCS(=O)(=O)c1ccc(Cl)cc1)c1cccc(Cl)c1 (centres undefined),-1%,-60*,i,-18%,-7%
CCN(CC)CC(C)(C)C(=O)/C=C/c1ccc(/C=C/C(=O)C(C)(C)CN(CC)CC)cc1,nt,-3,5.6µM*,?,4µM*
COc1ccccc1NC(=O)c1oc2ccccc2c1NC(=O)C1CCCCC1,nt,nt,i,-3%,14%
O=C1OCCN1C(=O)[C@H]1[C@H](c2ccccc2)C(c2ccccc2)=NN1c1ccc(Br)cc1,3%,-7,nt,-20%,-7%
CN(C1=C(N2CCCCC2)C(=O)c2ccccc2C1=O)c1ccccc1,2%,-82*,?,?,-8%
Cc1cc(C)n(-c2nc3ccccc3nc2Nc2ccc(N(C)C)cc2)n1,nt,nt,i,?,-7%
Cc1c(-c2ccc(Br)cc2)nc2ccccn12,1%,-81*,i,-2%,73%
CCCCc1c(-c2ccccc2OC)ncn1CCc1cccc(Cl)c1,nt,-25,nt,nt,0%
COc1ccc(C)cc1NC(=O)COC(=O)Cc1c[nH]c2ccccc12,nt,32,?,-28%,nt
O=C(Nc1ccc(Cl)cc1)NC1CCCC1Cc1ccco1 (centres undefined),-2%,-89*,i,-9%,9%
COc1ccc(CNS(=O)(=O)c2c(C(=O)N3CCCCCC3)c(C)n(C)c2C)cc1,0%,-16,i,-21%,18%
CCOC(=O)C1(CC2CC2)CCN(Cc2ccc(OC)cc2F)CC1,-3%,-54*,i,-11%,-37%
Cc1c(C(=O)NCCN2CCOCC2)cnn1-c1nccc(-c2cc3ccccc3o2)n1,nt,nt,i,nt,nt
Cc1nn(-c2ccccc2)c(C)c1/C=N/Nc1nc2ccccc2[nH]1,-19%,-88*,?,-15%,-9%
CN(C)CCOc1ccc(-c2nc(-c3ccc4c(c3)CCC4=NO)c(-c3ccncc3)[nH]2)cc1,nt,nt,nt,nt,0%
SMILES,USP2a inh,IL1B secr inh,S2 tox,USP1 inh,ATXN2 expr inh
CCOC(=O)c1c(CN(C)C)n(-c2ccc(C)cc2)c2cc(Br)c(O)cc12,4%,-63*,i,-2%,-8%
COc1ccc(Oc2c(Cl)cnn(-c3ccc(C)cc3)c2=O)cc1,-1%,-114*,i,-14%,?
O=C(c1ccccc1)c1c[nH]c2ccccc12,3%,0,i,-12%,21%
N#Cc1cccc(NC(=O)c2cc(C3CCCCN3S(=O)(=O)c3ccccc3)on2)c1 (centres undefined),nt,9,i,nt,-35%
CCN1CCN(C(=O)c2ccc(CNS(=O)(=O)c3cccc(OC)c3)cc2)CC1,1%,16,i,-9%,0%
Cc1ccc(C(=O)c2cc(O)c(O)c([N+](=O)[O-])c2)cc1,nt,nt,i,nt,-13%
O=C(c1cccc(Cl)c1)N1CCCC(Cn2cc(C(=O)N3CCCC3)nn2)C1 (centres undefined),nt,nt,i,nt,nt
CN(C)CCC(=O)N1C/C(=C/c2ccccc2)C(=O)/C(=C\c2ccccc2)C1,nt,-100*,4.2µM*,-24%,2.1µM*
CN1CC(c2ccccn2)C2(SC(=S)N(Cc3ccccc3)C2=O)C12C(=O)Nc1ccccc12 (centres undefined),-1%,-22,?,-19%,?
CC12CCC3C(=CCc4cc(O)ccc43)C1CC(=NO)C2O (centres undefined),nt,3,i,-17%,-4%
Cc1ccc(OCCCC(=O)Nc2nc3ccccc3[nH]2)cc1,11%,19,i,-13%,-17%
Cc1ccc(N(Cc2ccccc2)C(=O)c2ccc(S(=O)(=O)N3CCOCC3)cc2)cc1,-1%,-60*,i,-20%,6%
Fc1cccc(F)c1/C=C/c1ccc2ccccc2n1,-2%,-7,i,-15%,53%
CN(CCO)C(=O)c1cn(C2CCN(Cc3ccc4ccccc4c3)CC2)nn1,nt,nt,i,nt,nt
Cc1cnc(NC(=O)c2ccc3c(c2)OCCO3)s1,1%,61,?,-24%,2.2µM*
CCc1ccc(CN2CCC(n3nccc3NC(=O)c3ccc4c(c3)OCO4)CC2)cc1,1%,-56*,i,-4%,-13%
Cn1cnc(=N)c2[nH]cnc21,nt,nt,nt,nt,292%
COc1c(O)cc2oc(-c3ccc(O)cc3)cc(=O)c2c1O,6%,8,?,?,17%
Cc1nc2sc(C(N)=O)c(N)c2c(-c2ccc(Br)cc2)c1C(=O)Nc1ccc(Cl)cc1,nt,nt,?,-10%,32µM*
CCOC(=O)[C@H](CCc1ccccc1)N[C@@H](C)C(=O)N(CC(=O)O)C1Cc2ccccc2C1,nt,nt,i,nt,-4%
COc1ccccc1C(=O)N(Cc1cc2cccc(C)c2nc1N1CCC(O)CC1)C1CC1,nt,nt,i,nt,nt
CCCCOc1ccc(C(=O)Nc2ccc(CN3CCOCC3)cc2)cc1,-1%,-62*,i,-19%,-29%
CCCC[n+]1c2ccccc2cc2ccccc21,-6%,-101*,nt,-18%,nt
Cc1cc(C)cc(OCC(=O)Nc2ccccc2N2CCCCC2)c1,0%,23,i,-18%,-11%
O=C(CCl)Nc1cn(-c2ccccc2)nc1-c1ccc(F)cc1,2%,-107*,?,0%,?
NC(=O)c1c(NC(=O)c2ccc([N+](=O)[O-])o2)sc2c1CCCC2,-1%,nt,i,-7%,-15%
O=C(C1CCCN(S(=O)(=O)c2cccc3nonc23)C1)N1CCN(c2cccc(Cl)c2)CC1 (centres undefined),2%,-53*,?,-23%,?
Cc1nc([N+](=O)[O-])c(Br)n1Cc1ccc(Cl)c(Cl)c1,-1%,-60*,20µM*,-16%,nt
CC(C)(C)NC(=O)/C(=C/c1ccco1)c1ccccc1,5%,-4,i,0%,5%
